Compounds without any hit were thinned out: in the full panel of roughly 79,000, 15% have a hit. Values without a mark were called inactive. Calls of active or inactive are those of the source. Rule as the data show it: active = growth inhibition above about 70%; inactive = the rest.

21 molecules from PubChem BioAssay (NCI) can be followed below.

Assay [1] can be described thus: NCI Yeast Anticancer Drug Screen. Data for the rad50 strain (AID 155).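 Also: 0% = growth of vehicle-only cultures of the same strain.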 Particulars: S. cerevisiae rad50 strain growth inhibition; at 50.0 µM; active compounds read high. Summed up: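 Yeast carrying a defined DNA repair defect were exposed to test compounds, and growth was compared with vehicle-treated controls to give percent inhibition.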
Assay [2] can be described thus: NCI Yeast Anticancer Drug Screen. Data for the mec2-1 strain (AID 157). Particulars: S. cerevisiae mec2-1 strain, at 50.0 µM, active compounds read high. Summed up: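 Readout is yeast growth inhibition, normalised to vehicle-treated controls, in the mec2-1 strain exposed to compound.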
The nature of assay [3]: NCI Yeast Anticancer Drug Screen. Data for the sgs1 mgt1 strain (AID 161).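 Also: 0% = growth of cultures given vehicle only.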 Particulars: S. cerevisiae sgs1 mgt1 strain, at 50.0 µM, active compounds read high. Summed up: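 Compounds are added to genetically altered yeast, and growth is compared with cultures given vehicle alone to give percent inhibition.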
Assay [4] can be described thus: NCI Yeast Anticancer Drug Screen. Data for the cln2 rad14 strain (AID 165).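 Also: 0% = growth equal to vehicle treated cultures.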 Particulars: S. cerevisiae cln2 rad14 strain, at 50.0 µM, active compounds read high. Put shortly: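 Relative to vehicle controls, growth inhibition of compound-treated cln2 rad14 yeast was recorded.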
A short description of assay [5]: NCI Yeast Anticancer Drug Screen. Data for the bub3 strain (AID 167). Particulars: S. cerevisiae bub3 mutant strain, at 50.0 µM, active compounds read high. Summed up: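 Compounds were applied to a genetically altered yeast strain carrying a cell-cycle control defect. Growth inhibition was scored against vehicle-treated controls.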
Assay [6] in a line: NCI Yeast Anticancer Drug Screen. Data for the mlh1 rad18 strain (AID 175). Particulars: S. cerevisiae mlh1 rad18 strain growth inhibition; at 50.0 µM; active compounds read high. Put shortly:
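Test agents were incubated with a yeast strain of defined genotype (DNA damage repair defect). Inhibition of growth was derived by comparison with vehicle-exposed cultures.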

As for `OC1(c2cccc(C(F)(F)F)c2)CCNCC1`, the growth inhibition was -21.8% in assay [1]; -13.5% in assay [2]; -7.4% in assay [3]; -6.9% in assay [4]; -22.6% in assay [5]; -8.3% in assay [6].
As to `O=C(OCC1OC=C(OC(=O)c2ccccc2)C1OC(=O)c1ccccc1)c1ccccc1` (stereo unspecified), the growth inhibition is 91.8% (active) in assay [1]; 11.7% in assay [2]; 32.3% in assay [3]; 24.9% in assay [4]; -1.85% in assay [5]; 60% in assay [6].
Turning to `NC(CCCC(N)P(=O)(O)c1ccccc1)P(=O)(O)c1ccccc1` (stereo unspecified), the growth inhibition is -37.9% in assay [1]; -40.5% in assay [2]; -63.5% in assay [3]; -9.65% in assay [4]; -45.5% in assay [5]; -46.6% in assay [6].
Consider `CCC(c1ccccc1)c1cc(C(C)(C)C)cc(C(C)(C)C)c1O` (stereo unspecified), for which the growth inhibition is 31.9% in assay [1]; -36% in assay [2]; -15.4% in assay [3]; -2.25% in assay [4]; 25.4% in assay [5]; 0.95% in assay [6].
With `CNC(=O)NNC(=O)NC`, the growth inhibition was -45.1% in assay [1]; -24.6% in assay [2]; -24.6% in assay [3]; -27.6% in assay [4]; -15.7% in assay [5]; -6.05% in assay [6].
For `Cc1nc2c(ncn2C2OC(CO)C(O)C2O)c(=O)[nH]1` (stereo unspecified), the growth inhibition in assay [1] was -2.7%; in assay [2] it was 11.2%; in assay [3] it was -2.7%; in assay [4], -3.7%; in assay [5] it was 0.85%; in assay [6], -18.4%.
Regarding `COc1c(O)ccc(C(=O)O)c1N`, the growth inhibition in assay [1] is 13%; in assay [2], 6.55%; in assay [3] it was 14.1%; in assay [4], 10.1%; in assay [5], 8.95%; in assay [6], -17.4%.
In the case of `CCOc1ccccc1NC(=O)C1CCCCC1C(=O)O` (stereo unspecified), the growth inhibition in assay [1] is 14.2%; in assay [2] it was 16.7%; in assay [3], 14.6%; in assay [4], 25.6%; in assay [5], 12.7%; in assay [6] it was 7.8%.
Turning to `Cc1cc2nc(C(C)C(=O)c3ccc(Cl)cc3)c(=O)[nH]c2cc1C` (stereo unspecified), the growth inhibition in assay [1] was -12.1%; in assay [2], -12.7%; in assay [3], -0.9%; in assay [4] it was 0.5%; in assay [5], -24.4%; in assay [6], -3.9%.
Take `COc1ccc2c3c([nH]c2c1)CCN(CCCC(=O)c1ccc(F)cc1)C3`: the growth inhibition in assay [1] was -8.15%; in assay [2], -4%; in assay [3], 42.6%; in assay [4], 31.1%; in assay [5] it was 45.2%; in assay [6] it was 1.8%.
On to `COc1ccc(C=O)c(Br)c1O`, for which the growth inhibition is -0.65% in assay [1]; -6.85% in assay [2]; -14.2% in assay [3]; 22.4% in assay [4]; -12.3% in assay [5]; -16.9% in assay [6].
As to `CC(=O)Oc1ccc(NCNc2ccc(OC(C)=O)cc2)cc1`, the growth inhibition in assay [1] was -11.8%; in assay [2], 0.95%; in assay [3], -3.2%; in assay [4], -26.6%; in assay [5] it was -2.25%; in assay [6], -3.35%.
For `Cc1ccc([N+](=O)[O-])cc1NC(=O)C(=O)Cc1nc2ccc(C(=O)c3ccccc3)cc2[nH]c1=O`, the growth inhibition in assay [1] is -4.7%; in assay [2], -20.7%; in assay [3], -9.05%; in assay [4] it was 11.6%; in assay [5], 10.3%; in assay [6], -5.7%.
In the case of `Nc1cc([N+](=O)[O-])ccc1N1C(=O)CCCC1=O`, the growth inhibition in assay [1] is -15.2%; in assay [2], -4.95%; in assay [3], -10.1%; in assay [4] it was -5.8%; in assay [5], 5.85%; in assay [6], 12.4%.
For the molecule `COC1=CC(=O)O/C1=C(\OC)C1OC1c1ccccc1` (stereo unspecified), the growth inhibition in assay [1] is -4%; in assay [2], -7.25%; in assay [3], 2.9%; in assay [4] it was -1.35%; in assay [5], -6.5%; in assay [6], -24.9%.
Take `CC(C)(C)c1ccc(O)c(C(=O)O)c1`: the growth inhibition in assay [1] was 3.55%; in assay [2] it was -0.95%; in assay [3], -5.8%; in assay [4], -4%; in assay [5], -35.1%; in assay [6], -23.2%.
Regarding `O=C1OCC/C1=C\c1ccsc1`, the growth inhibition is 6.4% in assay [1]; 10.2% in assay [2]; -6.9% in assay [3]; -6% in assay [4]; -8.3% in assay [5]; -3.4% in assay [6].
As for `CC1=C(C)CC2(CC1)C(=O)C1(CCC(C)=C(C)C1)C2=O` (stereo unspecified), the growth inhibition is 25.2% in assay [1]; 0.7% in assay [2]; -2.8% in assay [3]; 14.1% in assay [4]; 17% in assay [5]; 15.6% in assay [6].
Take `c1ccc2c(c1)OCCOCCOc1ccccc1OCCO2`: the growth inhibition in assay [1] was -3.6%; in assay [2] it was 0.4%; in assay [3] it was 0.95%; in assay [4], 17.8%; in assay [5], -6.5%; in assay [6], -3.65%.
`O=C(Nc1nc(=S)c2c(ncn2CCO)[nH]1)c1ccccc1`: the growth inhibition in assay [1] was 4.95%; in assay [2], -14%; in assay [3], 8.6%; in assay [4], 12.9%; in assay [5], 4.7%; in assay [6], -0.7%.
`CCOC(=O)C1SC(=Nc2ccc(Cl)cc2Cl)N=C1C` (stereo unspecified): the growth inhibition in assay [1] is -0.75%; in assay [2], -10.3%; in assay [3], 4.4%; in assay [4], -19.2%; in assay [5], -2.85%; in assay [6] it was -10.8%.
